Most compounds without a hit are left out; they make up all but 6.5% or so of the library.
Vaccinia Venus: inhibitors of vaccinia virus (Venus reporter). Potency, µM (series often up to 36.5 µM), most hits filed as inhibitors. actives 0.46% (n = 330,000). AID 720580. Vaccinia virus Venus reporter expression, fluorescence; calls by dose curve; tested in A549 cells; also: nearly all actives have a fitted effect of over 30% in size
FMDV antiviral: antivirals against foot and mouth disease virus | FMDV antiviral cell-based qHTS | Potency, µM (series often up to 57.9 µM), hits mostly inhibitors | actives 1.2% (n = 410,000) | AID 1159524; calls by dose curve; tested in HEK293T cells; also: read-out not given here; nearly all actives have a fitted effect of over 45% in size
Marburg entry inh: inhibitors of Marburg virus binding or cell entry. Marburg virus pseudotyped entry inhibition, cell reporter. Potency, µM (top dose mostly 37.8 µM), hits mostly inhibitors. actives 1.8% (n = 300,000); calls by dose curve; tested in HEK293 cells
HCMV antiviral: blocks human cytomegalovirus replication; activity change, negative = inhibition, % at 57.5 µM; HFF cells, HCMV-luciferase reporter, 72 h; active compounds read low; AID 1259415; actives 4.5% (n = 410,000); in the data active = activity change below about -60%; inconclusive = no clear call, values can overlap the other calls; inactive = above about -39%
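After 16 h attachment at 37C, HFF cells received test compound and HCMV-luciferase (1 PFU/cell); reporter luminescence read 72 h later, data normalized against buffer-only and known inhibitor Salinomycin.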
VACV mCherry inh: vaccinia inhibition (mCherry reporter). Vaccinia virus mCherry reporter infection, fluorescence. Potency, µM (titrated, usually from 36.5 µM), hits mostly inhibitors. actives 0.63% (n = 310,000). AID 720579; calls by dose curve; tested in A549 cells; also: nearly all actives have a fitted effect of over 35% in size
Lassa entry inh: inhibitors of Lassa virus binding or cell entry | Lassa virus pseudotype entry inhibition, cell reporter | Potency, µM (doses to about 37.9 µM), most hits filed as inhibitors | actives 1.2% (n = 300,000) | AID 540256; calls by dose curve; tested in HEK293 cells; also: nearly all actives have a fitted effect of over 50% in size
Hits are given with their value.

How did CCOc1ccc(NC(=O)c2oc3ccccc3c2NC(=O)Cc2ccc(F)cc2)cc1 do in these assays?
Vaccinia Venus: inactive; FMDV antiviral: inactive; Marburg entry inh: inactive; HCMV antiviral: inactive; VACV mCherry inh: inactive; Lassa entry inh: inactive

How did COC(=O)[C@@]1(Cc2ccc(OC)cc2)[C@H]2c3cc(C(=O)N4CCCC4)n(CCn4cc([N+](=O)[O-])nc4C)c3C[C@H]2CN1C(=O)c1ccccc1 do in these assays?
Vaccinia Venus: inactive; FMDV antiviral: inactive; Marburg entry inh: inactive; HCMV antiviral: -74; VACV mCherry inh: inactive; Lassa entry inh: inactive

What do the screens show for `COc1ccc(Nc2ncc(C(=O)Nc3cccc(OC)c3)c3ccccc23)cc1`?
Vaccinia Venus: inactive; FMDV antiviral: inactive; Marburg entry inh: inactive; HCMV antiviral: inactive; VACV mCherry inh: inactive; Lassa entry inh: inconclusive

How did COc1ccc(NS(=O)(=O)c2ccc3c(c2)CC(C)N3C(C)=O)c(OC)c1 (centres undefined) do in these assays?
Vaccinia Venus: inactive; FMDV antiviral: inactive; HCMV antiviral: inactive; VACV mCherry inh: inactive; Lassa entry inh: inactive

What do the screens show for `O=C(CNC(=O)c1ccccc1)N/N=C/c1cc(Br)ccc1O`?
Vaccinia Venus: inconclusive; FMDV antiviral: inactive; Marburg entry inh: inconclusive; HCMV antiviral: inactive; VACV mCherry inh: inconclusive; Lassa entry inh: inconclusive

Results for CC1(C)Oc2ccc3ccc(=O)oc3c2/C(=C/Nc2cccc(O)c2)C1=O ?
Vaccinia Venus: inconclusive; FMDV antiviral: inactive; Marburg entry inh: inconclusive; HCMV antiviral: inactive; VACV mCherry inh: inactive; Lassa entry inh: inconclusive

How did Cc1ccc2nc(Cl)c3nnnn3c2c1 do in these assays?
Vaccinia Venus: inactive; FMDV antiviral: 12.6µM; Marburg entry inh: inactive; VACV mCherry inh: inactive; Lassa entry inh: inactive

How did O=S(=O)(c1ccc(Br)cc1)c1nnn2c1nc(NCc1ccc3c(c1)OCO3)c1sccc12 do in these assays?
Vaccinia Venus: inactive; FMDV antiviral: inactive; HCMV antiviral: inactive; VACV mCherry inh: inactive; Lassa entry inh: inactive

Results for Cc1ccccc1CNC(=O)c1cnc2sc(N3CCOCC3)nn2c1=O ?
Vaccinia Venus: inactive; FMDV antiviral: inactive; HCMV antiviral: inactive; VACV mCherry inh: inactive; Lassa entry inh: inactive

Results for Cn1ncc([N+](=O)[O-])c1C(=O)Nc1cccc2ccccc12 ?
Vaccinia Venus: inactive; FMDV antiviral: inactive; Marburg entry inh: inconclusive; HCMV antiviral: -63; VACV mCherry inh: inactive; Lassa entry inh: inactive

What do the screens show for `C=CCCCC=C(C)[C@H](OCc1ccc(OC)cc1)[C@H](CCC=C(C)C(N)=O)OC`?
Marburg entry inh: inactive

What do the screens show for `O=C(CCC1N=C2c3ccccc3N=C(SCc3ccc(F)cc3)N2C1=O)N1CCN(c2ccccc2)CC1` (centres undefined)?
Vaccinia Venus: inactive; FMDV antiviral: inactive; Marburg entry inh: inactive; HCMV antiviral: inactive; VACV mCherry inh: inactive; Lassa entry inh: inactive

Results for O=CN1CCCN(C(=O)c2cc(NC(=O)c3ccccc3)cc3ncn(C4CCCC4)c23)CC1 ?
Vaccinia Venus: inactive; FMDV antiviral: inactive; VACV mCherry inh: inactive

Results for CCc1ccc(NC(=O)C2CCN(c3cc(C)nc4c(-c5ccc(Cl)cc5)c(C)nn34)CC2)cc1 ?
Vaccinia Venus: inactive; FMDV antiviral: inactive; Marburg entry inh: inactive; HCMV antiviral: inactive; VACV mCherry inh: inactive; Lassa entry inh: inactive

Results for COc1ccc(Cn2c(SCc3ccc(C(=O)NCc4cccs4)cc3)nc3ccncc32)cc1 ?
Vaccinia Venus: inactive; FMDV antiviral: inactive; Marburg entry inh: inconclusive; HCMV antiviral: inconclusive; VACV mCherry inh: inactive

Results for COc1ccc(N(CC(=O)NCCSc2ccccn2)S(=O)(=O)c2ccc(C)cc2)cc1OC ?
Vaccinia Venus: inactive; FMDV antiviral: inactive; Marburg entry inh: inactive; HCMV antiviral: -60; VACV mCherry inh: inactive; Lassa entry inh: inactive

What do the screens show for `CCCN1C2CCCC1CC(NC(=S)Nc1ccc(OC)cc1)C2` (centres undefined)?
FMDV antiviral: inactive; HCMV antiviral: -64

Results for Cc1[nH]nc(C(F)(F)F)c1N=NN1CCOCC1 ?
Vaccinia Venus: inconclusive; FMDV antiviral: 20µM; Marburg entry inh: inconclusive; HCMV antiviral: inactive; VACV mCherry inh: inconclusive; Lassa entry inh: inconclusive

How did CCc1ccc(S(=O)(=O)NCc2cccs2)cc1 do in these assays?
Vaccinia Venus: inactive; FMDV antiviral: inactive; Marburg entry inh: inactive; HCMV antiviral: -66.4; VACV mCherry inh: inactive; Lassa entry inh: inactive

Results for O=C(Nc1cccc(S(=O)(=O)N2CCOCC2)c1)c1cccc(S(=O)(=O)N2CCCCC2)c1 ?
Vaccinia Venus: inactive; FMDV antiviral: inactive; Marburg entry inh: inconclusive; HCMV antiviral: inactive; VACV mCherry inh: inactive; Lassa entry inh: inactive

How did Cn1c(CO)c(-c2ccccc2)c2cc([N+](=O)[O-])ccc21 do in these assays?
Vaccinia Venus: inconclusive; FMDV antiviral: inactive; Marburg entry inh: inactive; HCMV antiviral: inactive; VACV mCherry inh: inconclusive; Lassa entry inh: inactive

What do the screens show for `Cc1cc(Cl)ccc1NC(=S)NCCc1ccc(Cl)cc1`?
Vaccinia Venus: inactive; FMDV antiviral: inactive; Marburg entry inh: inconclusive; HCMV antiviral: -83; VACV mCherry inh: inconclusive; Lassa entry inh: inactive

Results for CCN(CC)CCN(C(=O)c1ccco1)c1nc2c(C)c(C)ccc2s1 ?
Vaccinia Venus: inactive; FMDV antiviral: inactive; HCMV antiviral: inconclusive; VACV mCherry inh: inactive; Lassa entry inh: inactive

Results for CS(=O)(=O)c1ccc(C(=O)OCC(=O)NC23CC4CC(CC(C4)C2)C3)cc1[N+](=O)[O-] ?
Vaccinia Venus: inconclusive; FMDV antiviral: 35µM; Marburg entry inh: inconclusive; HCMV antiviral: inactive; VACV mCherry inh: inconclusive; Lassa entry inh: inactive

Results for CSc1ccc(CCNC(=O)CCCn2c(=O)c3cccn3c3ccccc32)cc1 ?
Vaccinia Venus: inactive; FMDV antiviral: inactive; HCMV antiviral: inactive; VACV mCherry inh: inactive; Lassa entry inh: inactive

What do the screens show for `CCN1/C(=C/c2sc(-c3ccccc3C)c[n+]2C)Sc2ccccc21`?
Vaccinia Venus: inconclusive; FMDV antiviral: 11µM; Marburg entry inh: inconclusive; HCMV antiviral: -97; VACV mCherry inh: inconclusive; Lassa entry inh: inconclusive

What do the screens show for `O=C(Nc1ccc(S(=O)(=O)C(F)F)cc1)c1cccc(S(=O)(=O)N2CCOCC2)c1`?
Vaccinia Venus: inactive; FMDV antiviral: 18µM; Marburg entry inh: inconclusive; HCMV antiviral: inactive; VACV mCherry inh: inactive; Lassa entry inh: inactive

How did CCOc1ccc(CN(CCO)CCO)cc1[N+](=O)[O-] do in these assays?
Vaccinia Venus: inactive; FMDV antiviral: inactive; Marburg entry inh: inactive; HCMV antiviral: -67.8; VACV mCherry inh: inactive; Lassa entry inh: inactive

Results for O=C(COc1ccc(S(=O)(=O)NC2CCCCC2)cc1)N1CCN(c2cccc(Cl)c2)CC1 ?
FMDV antiviral: inconclusive; Marburg entry inh: inconclusive; HCMV antiviral: -90.5; Lassa entry inh: inconclusive

How did C(=N\NC1=Nc2cccc3cccc1c23)/c1ccccn1 do in these assays?
Vaccinia Venus: inconclusive; FMDV antiviral: inactive; HCMV antiviral: -80; VACV mCherry inh: inconclusive

How did COc1ccc(CN2C[C@H](Sc3nc4ccccc4[nH]3)C[C@H]2C(=O)N2CCCN(C)CC2)cc1C do in these assays?
Vaccinia Venus: inactive; FMDV antiviral: inactive; VACV mCherry inh: inactive

What do the screens show for `C[C@@H](CN(C)C[C@H]1C(=O)O[C@@H]2C[C@@]3(C)CCC[C@]4(CO4)C3CC21)[C@H](O)c1ccccc1` (some centres undefined)?
FMDV antiviral: inactive

How did COc1cc(CN(C(=O)COc2ccc(Br)cc2)c2ccccn2)cc(OC)c1OC do in these assays?
Vaccinia Venus: inactive; FMDV antiviral: inactive; Marburg entry inh: inactive; HCMV antiviral: inactive; VACV mCherry inh: inactive; Lassa entry inh: inactive

From PubChem BioAssay
